Data as given in PubChem BioAssay AID1159580 (chemical genetic matrix, 2015).
About 2,000 (36%) of roughly 5,500 compounds were called active. Not shown: some 18% with an inconclusive outcome. No stated cut-off is given here; in the data, active means normalized growth mostly below about 0.91 (no sharp cut-off); inconclusive means no clear call, values can overlap the other calls; inactive means mostly above about 0.92. The list shows a part of the results.

Assay: chemical genetic growth profiling, strain panel (AID 1159580);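 further: tested at 20 µM; growth read once vehicle control cultures reached saturation at 30 °C; 1 = growth at the plate median or of vehicle wells; lower values mean less growth of the strain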
Details: growth OD
[1] = S. cerevisiae deletion strains, locus YAL013W, strain DEP1, active compounds read low
[2] = S. cerevisiae deletion strains, locus YBR229C, strain ROT2, active compounds read low
[3] = S. cerevisiae deletion strains, locus YDL101C, strain DUN1, active compounds read low
[4] = S. cerevisiae deletion strains, locus YDR150W, strain NUM1, active compounds read low
[5] = S. cerevisiae deletion strains, locus YEL061C, strain CIN8, active compounds read low
[6] = S. cerevisiae deletion strains, locus YGR078C, strain PAC10, active compounds read low
[7] = S. cerevisiae deletion strains, locus YHR030C, strain SLT2, active compounds read low
[8] = S. cerevisiae deletion strains, locus YHR087W, strain rtc3, active compounds read low
[9] = S. cerevisiae deletion strains, locus YJR043C, strain POL32, active compounds read low
[10] = S. cerevisiae deletion strains, locus YJR075W, strain HOC1, active compounds read low
[11] = S. cerevisiae deletion strains, locus YLR039C, strain RIC1, active compounds read low
[12] = S. cerevisiae deletion strains, locus YLR058C, strain SHM2 (second series), active compounds read low
[13] = S. cerevisiae deletion strains, locus YLR085C, strain ARP6, active compounds read low
[14] = S. cerevisiae deletion strains, locus YLR262C, strain YPT6, active compounds read low
[15] = S. cerevisiae deletion strains, locus YML094W, strain GIM5, active compounds read low
[16] = S. cerevisiae deletion strains, locus YMR219W, strain ESC1, active compounds read low
[17] = S. cerevisiae deletion strains, locus YMR263W, strain SAP30, active compounds read low
[18] = S. cerevisiae deletion strains, locus YNL128W, strain TEP1, active compounds read low
[19] = S. cerevisiae deletion strains, locus YNL153C, strain GIM3, active compounds read low
[20] = S. cerevisiae deletion strains, locus YNL298W, strain CLA4 (second series), active compounds read low
[21] = S. cerevisiae deletion strains, locus YNL322C, strain KRE1, active compounds read low
[22] = S. cerevisiae deletion strains, locus YNR030W, strain Alg12, active compounds read low
[23] = S. cerevisiae deletion strains, locus YPL055C, strain LGE1, active compounds read low
[24] = S. cerevisiae deletion strains, locus YPL241C, strain CIN2, active compounds read low
[25] = S. cerevisiae deletion strains, locus YPR135W, strain CTF4, active compounds read low
[26] = S. cerevisiae strains, strain wild type, active compounds read low

Measured: normalized growth

CCCCNC(=O)NCCSCc1ccco1
inactive: [1] 1.01 | [2] 0.986 | [3] 0.982 | S. cerevisiae deletion strains, locus YDL134C, strain PPH21, active compounds read low 0.993 | [4] 1 | [5] 0.98 | [6] 0.994 | [7] 1.02 | [8] 0.99 | [9] 1.01 | [10] 1.01 | [11] 1 | [12] 0.991 | [13] 0.943 | [14] 1.02 | [15] 0.988 | [16] 0.989 | [17] 0.996 | [18] 0.987 | [19] 1.01 | [20] 0.984 | [21] 0.99 | [22] 0.998 | [23] 1 | [24] 0.988 | [25] 1.05 | [26] 0.98

COc1ccc(-c2ccnc(SCC(=O)NCCSCc3ccco3)n2)cc1
inactive: [1] 1.01 | [2] 0.998 | S. cerevisiae deletion strains, locus YCL061C, strain MRC1, active compounds read low 1.01 | [3] 1 | [4] 0.991 | [5] 1 | [6] 1.01 | [7] 1.09 | [8] 0.998 | S. cerevisiae deletion strains, locus YJL187C, strain SWE1, active compounds read low 1.02 | [9] 1 | [10] 0.991 | [11] 0.999 | [12] 1 | [13] 0.98 | [14] 1.03 | [15] 1 | [16] 1.01 | [17] 1.01 | S. cerevisiae deletion strains, locus YMR307W, strain GAS1, active compounds read low 0.993 | [18] 0.999 | [19] 1.02 | [20] 1.01 | [21] 1.01 | [22] 1.01 | S. cerevisiae deletion strains, locus YOL006C, strain TOP1, active compounds read low 1.03 | [23] 1.02 | [24] 1.01 | [25] 1.03 | [26] 1
